Sampled rows, rich in hits. Any-hit rate of the full collection: about 3.4%.
FXN GAA850 act: activators of GAA850 frataxin (FXN) promoter. AID 540364. 360,000 compounds, 0.56% hits. activation, % at 6 µM. HEK293 lucGAA850 FXN promoter luciferase reporter, 24 h; percent of 10 µM SAHA response;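 active = activation above the average of all compounds screened plus 3 SD, cutoff fixed separately per campaign, cut at about 7.5% in these data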
AI-2 QS mod: modulates the Vibrio harveyi AI-2 quorum sensing system; Vibrio harveyi JMH597 AI-2 luminescence/OD600 ratio, 9 h; active compounds read low; strain lacks LuxN and CqsS sensors; 0 = neutral-control median; 300,000 compounds, 0.4% hits; activity change, % at 7.5 µM; in the data active = activity change below about -75%, passing the limit was not always enough;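 note: luminescence divided by OD600 gain over 9 h not by final OD600 alone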
PG9 binder: PG9 antibody binding by small molecule. AID 624416. inhibition, % at 6.7 µM. TR-FRET gp120-PG9 antibody binding. 360,000 compounds, 0.43% hits; in the data active = inhibition above about 8.5%
SMARCA2 act: SMARCA2 function activation, primary screen. MG213 cells, MMTV-luciferase reporter, dexamethasone, overnight. activation, % at 9.1 µM. 370,000 compounds, 1% hits. AID 652017; in the data active = activation above about 7.8%
HSP90 inh: HSP90 refolding inhibition in rabbit reticulocyte lysate; luciferase refolding luminescence, 3 h; inhibition, % at 5.6 µM; 290,000 compounds, 0.91% hits; AID 1789;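 active = inhibition above the screen-wide mean plus 3 SD, computed separately per campaign, cut at about 16% in these data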;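 note: inhibitors lower the luminescence because luciferase stays unfolded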
HSF1 inh: HSF1 inhibition; NIH3T3-HGL HSE-luciferase, MG132-induced, luminescence 8 h; active compounds read low; activity change, negative = inhibition, % at 7.5 µM (by protocol); 300,000 compounds, 0.77% hits; AID 2098;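 active = more than half of replicate wells show activity change below -50%, luminescence cut by over half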;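 note: luciferase reports HSF-1 transcriptional activity via heat shock element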
SMARCA2 conf: SMARCA2 activation, confirmation screen | shares compounds with SMARCA2 act | MG213 cells, MMTV-luciferase with dexamethasone, luminescence, overnight; MG213 cells expressing E1A, Rb sequestered; DMSO wells 0%, reference activator 100% | activation, % at 9.1 µM | 3,500 compounds, 30% hits;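 active = activation above its plate's cutoff, the mean activation of tested wells plus 3 SD, cut at about 7.9% in these data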
GAL4-VP16 Luc: counter-screen for SMARCA2 activators: GAL4-VP16 luciferase reporter activation; shares compounds with SMARCA2 act; HEK293 GAL4-VP16 pG5luc reporter, luciferase luminescence; scaled: DMSO wells 0%, SAHA wells 100%; activation, % at 9.1 µM; 3,500 compounds, 41% hits; AID 686939;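 active = activation above the solvent-only control well mean plus 3 SD, averaged across control plates, cut at about 5.2% in these data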
A number is an active result; i = inactive; nt = no result shown.

SMILES	FXN GAA850 act	AI-2 QS mod	PG9 binder	SMARCA2 act	HSP90 inh	HSF1 inh	SMARCA2 conf	GAL4-VP16 Luc
Cc1ccc(NS(=O)(=O)c2c(C)nc3sccn3c2=O)cc1C	i	i	i	9.6	i	i	i	i
Brc1ccccc1-n1nnc(-c2nccs2)n1	i	i	i	8.3	i	i	i	16
Oc1oc(-c2cccc3ccccc23)nc1C=NCc1ccccc1	nt	nt	nt	nt	i	nt	nt	nt
Cc1occc1C(=O)N/N=C/c1ccccc1[N+](=O)[O-]	i	i	i	8.2	i	i	i	9.0
O=Nc1c2nc3ccccc3n(O)c-2c2ccccc12	i	i	i	8.0	i	i	28.5	5.5
COCCNS(=O)(=O)c1ccc(F)c(OC)c1	i	i	i	14	i	i	i	i
CSc1ccc(/C=N/NC(=O)c2cc(O)cc(O)c2)cc1	i	i	i	9.3	i	nt	9.4	5.4
CC(=O)Nc1nnc(SCc2ccc(F)cc2)s1	i	i	i	i	i	i	nt	nt
Clc1ccc(-c2nc(-c3ccccn3)no2)cc1Cl	i	i	i	i	i	i	nt	nt
Cc1cccc2nc(CSc3ccc(Cl)cc3)cn12	i	i	i	10	i	i	i	i
CCCc1cc(C(=O)Nc2ccc(C)cc2)no1	i	i	i	11.6	i	i	i	6.9
COC(=O)/C=C1\C(=O)N(c2nc3ccccc3s2)C(=S)N1c1ccc(F)cc1	i	i	i	8.6	i	i	i	i
CCOC(=O)C1(Cc2cccc(OC)c2)CCCN(C(=O)CCc2cccnc2)C1 (configuration not stated)	i	i	i	9.3	i	i	i	7.9
CC(C)C[C@@H]1COc2cc(N3CCOCC3)ccc2S(=O)(=O)N1	nt	nt	i	i	nt	nt	nt	nt
CCN(CC(=O)Nc1ccccc1C(F)(F)F)CC(=O)c1[nH]c(C)c(C(C)=O)c1C	i	nt	i	i	nt	nt	nt	nt
N/C(=N/OC(=O)c1ccccc1Cl)c1nonc1N	i	i	i	i	i	i	nt	nt
CC(C)c1ccc(NC(=O)COC(=O)C2CCCCC2)cc1	i	nt	i	8.4	nt	nt	i	i
N#Cc1c(NC(=S)NC(=O)c2ccccc2)sc2c1CCCC2	i	i	i	i	i	i	nt	nt
Cc1ccccc1CN1CCCCC(NC(=O)C(C)(C)C)C1=O (configuration not stated)	nt	nt	nt	i	nt	nt	nt	nt
COc1ccc(C(=O)N2CCCC(O)C2)cc1OC1CCN(C(C)C)CC1 (configuration not stated)	i	i	i	8.2	i	i	i	i
Cc1ccc(C)c(CSC2=NN3CCCC(=O)N=C3S2)c1	i	i	i	8.5	i	i	i	i
CCOc1ccccc1Nc1cc2n(c(=O)n1)CCc1cc(OC)c(OC)cc1-2	i	i	i	12.1	i	i	8.8	7.8
O=C1CCc2cc(S(=O)(=O)N3CCN(c4ccccc4Cl)CC3)ccc2N1	nt	nt	nt	i	nt	nt	nt	nt
CC1(C)CC(=O)C(N=Nc2ccc(Br)cc2)=C(O)C1	i	i	i	8.3	i	i	11	i
Cc1cccc(CNC(=O)c2cc(S(=O)(=O)N3CCOCC3)cn2C)c1	i	i	i	14	i	i	i	i
SMILES	FXN GAA850 act	AI-2 QS mod	PG9 binder	SMARCA2 act	HSP90 inh	HSF1 inh	SMARCA2 conf	GAL4-VP16 Luc
Cc1nn(C)c(C)c1CNC(=O)Nc1ccc(Cl)cc1	i	i	i	9.5	i	i	i	6.4
COc1ccc(N)c2c1C(=O)c1ccccc1C2=O	i	i	i	8.3	i	i	16	i
C[C@@H]1CN([C@@H](C)CO)C(=O)CCCn2cc(nn2)CO[C@H]1CN(C)C(=O)Nc1ccc(F)cc1	nt	nt	i	i	nt	nt	nt	nt
C(=N\Nc1ccccc1)/c1nc2ccccc2s1	i	i	i	10.4	i	i	i	9.0
O=C(NN/C(=N/S(=O)(=O)c1ccc(Cl)cc1)c1ccccc1)c1cccc(Cl)c1	i	i	i	10.0	i	i	10.2	11.6
COC(=O)[C@H]1C[C@@]2(O)CN(S(=O)(=O)c3ccc(C)cc3)C[C@@]2(OC(=O)NC2CCCC2)C[C@H]1C(=O)OC	i	nt	i	i	nt	nt	nt	nt
O=C(Nc1nc2ncccn2c1-c1ccccc1)c1ccccc1	nt	nt	nt	i	nt	nt	nt	nt
CN(C)CC(=O)N[C@@H]1CC[C@@H](CC(=O)NCCN2CCCCC2)O[C@@H]1CO	nt	nt	i	i	nt	nt	nt	nt
CCCCNC(=O)C1CCN(Cc2ccc(OCc3ccccc3)c(OC)c2)CC1	i	i	i	9.4	i	i	i	6.2
CCOc1cc(C2NN=C(c3ccccc3)S2)ccc1OCc1ccc(F)cc1 (configuration not stated)	i	i	i	14	i	i	i	9.3
COC(=O)[C@]12C[C@H](CC(=O)NCCCCc3ccccc3)C(=O)N(Cc3ccccc3)C1=C[C@H](COCc1ccccc1)O[C@@H]2C	nt	nt	nt	i	nt	nt	nt	nt
COc1ccc2c(=O)c3ccccc3oc2c1	i	i	i	i	i	i	nt	nt
C#CCNC(=O)C[C@H]1C[C@@]2(C(=O)OC)C(=C[C@H](COCc3ccccc3)O[C@@H]2C)N(Cc2ccc3c(c2)OCO3)C1=O	nt	nt	i	i	nt	nt	nt	nt
NC(=O)c1ccc(-c2ncc(-c3ccccc3)o2)cc1	i	i	i	18	i	i	17	11
N#C/C(=C/c1ccc(F)cc1)c1nc(CCN2C(=O)c3ccccc3C2=O)cs1	i	i	i	i	i	i	nt	nt
CCOc1ccc(OCc2ccc(C(=O)N3CCOCC3)cc2)cc1	i	i	i	i	i	i	nt	nt
COc1ccc(C(=O)CN2Cc3ccccc3C2=N)cc1	i	i	i	12	i	i	8.3	6.1
Cc1ccc(S(=O)(=O)N2CCCCC2)cc1C(=O)NCCC1=CCCCC1	i	i	i	i	nt	i	nt	nt
C=CCN1[C@@H](CC(C)C)COc2cc(F)ccc2S1(=O)=O	nt	nt	nt	i	nt	nt	nt	nt
COCCCNC(=O)[C@@H](Cc1ccccc1)NC(=O)[C@H]1O[C@@H](n2ccc(=O)[nH]c2=O)[C@H](O)[C@@H]1O	nt	nt	i	i	nt	nt	nt	nt
CCOC(=O)[C@]12CCCC=C1N(Cc1ccco1)C(=O)[C@H](CC(=O)NCCc1ccccc1OC)C2	nt	nt	i	8.3	nt	nt	i	i
Cc1cccc(C)c1NC(=O)C1C(c2ccc3c(c2)OCO3)=Nc2ccccc2N1C(=O)c1cccc(C(F)(F)F)c1 (configuration not stated)	nt	nt	i	i	nt	nt	nt	nt
